This is a sample that favours compounds with a hit; in the whole collection about 5.7% have one here.
GLP-1R agonist: GLP-1 receptor (human) agonism; P43220; HEK293 GLP-1R CRE-luciferase, luminescence, 4-6 h; cells express a hypersensitive GLP-1R form; Potency, µM (top dose mostly 45.6 µM), hits mostly activators; 0.007% of 380,000 active; AID 624172
DRD3 agonist: activates the human D3 dopamine receptor; D3R DiscoveRx beta-arrestin cells, luminescence, 90 min; max activation, %; 0.58% of 410,000 active; AID 652048; in the data active = max activation above about 30%
Target sequence (P35462 whole entry, looked up): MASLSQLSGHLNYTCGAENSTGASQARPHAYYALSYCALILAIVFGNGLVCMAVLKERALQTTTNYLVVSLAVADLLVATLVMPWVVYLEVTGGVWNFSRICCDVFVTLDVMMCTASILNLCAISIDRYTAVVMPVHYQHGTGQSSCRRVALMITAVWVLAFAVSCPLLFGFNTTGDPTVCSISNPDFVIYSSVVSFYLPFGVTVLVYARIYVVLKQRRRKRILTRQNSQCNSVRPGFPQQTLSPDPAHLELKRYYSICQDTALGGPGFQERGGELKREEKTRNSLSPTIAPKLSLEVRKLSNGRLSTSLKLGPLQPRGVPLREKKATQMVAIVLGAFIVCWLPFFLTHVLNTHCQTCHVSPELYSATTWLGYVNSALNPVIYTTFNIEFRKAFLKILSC
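Agonist mode: compounds and dopamine controls were applied to plated cells for 90 min at 37 degrees C after an overnight attachment at 1500 cells/well. Luminescent read-out followed 30 - 60 minutes at room temperature with DiscoveRx detection reagent.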
HEK293 tox: cytotoxic in the GLP-1 receptor inverse agonist counter-screen; HEK293 cAMP-luciferase reporter cells, luminescence, 24 h; Potency, µM (highest dose often 38.3 µM), hits mostly inhibitors; 0.13% of 410,000 active;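 note: loss of luciferase light is scored as toxicity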
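A 23 nL compound transfer followed 12 hours of cell culture at 37 deg C; exposure then lasted 24 hr. Luciferase assay detection reagent was dispensed and plates read for luminescence after a 12 min room-temperature wait.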
D3 antag: antagonists of human D3 dopamine receptor. D3R cells, DiscoveRx beta-arrestin luminescence, antagonist mode; stronger effect = lower value. 2.5% of 360,000 active. AID 652054. max response, negative = inhibition, %; in the data active = max response below about -50%; inconclusive = no clear call, values can overlap the other calls
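Cells plated overnight at 1500 cells/well, then exposed to library compounds with dopamine controls for 90 minutes at 37 degrees C. DiscoveRx reagent added for 30–60 minutes at room temperature; luminescence read, quantitative HTS format.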
GLP-1R inv ag: acts as inverse agonist at human GLP-1 receptor. P43220. 1.6% of 410,000 active. Potency, µM (series often up to 38.3 µM), usual class: inhibitors. HEK293 GLP-1R CRE-luciferase, luminescence, 24 h; GLP-1R form is constitutively active; note: nearly all actives have a fitted effect of over 55% in size
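Inverse agonists were sought by their lowering of basal cAMP reporter luciferase output in HEK293 cells stably carrying constitutively active human GLP-1R, after 24 h compound treatment.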
ClpP mod: qHTS Assay for Activators of ClpP. AID 651965, 2013. purified B. subtilis ClpP, FRET peptide cleavage, 20 min. 1.9% of 340,000 active. Potency, µM (titrated, usually from 57.5 µM); active = well fitted falling curve with a large enough effect; inconclusive = small, poorly fitted or top-dose-only effect; inactive = no such curve, though single readings can be large or run the other way; note: the source files actives as falling curves though it sought activators and does not explain the sign; nearly all actives have a fitted effect of over 65% in size
Target sequence (P80244 whole entry, looked up): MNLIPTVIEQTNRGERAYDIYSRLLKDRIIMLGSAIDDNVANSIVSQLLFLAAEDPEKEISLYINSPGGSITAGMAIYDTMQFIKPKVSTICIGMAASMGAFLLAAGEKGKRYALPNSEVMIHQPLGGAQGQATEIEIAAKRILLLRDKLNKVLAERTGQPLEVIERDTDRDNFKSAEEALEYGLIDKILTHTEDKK
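Purified B. subtilis ClpP, 10 microg/mL final in Tris/HCl pH8 with KCl, BSA, glycerol and Tween-20, cleaved an Abz/nitrotyrosine-quenched decapeptide. Fluorescence (ex 320, em 430) was read at 0 and 20 min at room temperature. Delta was normalized to 5.8 microM ADEP and DMSO/no-enzyme controls.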
Of the large screens only hits and unclear results are named; the others gave an inactive call. Unless noted, calls come from the whole dose curve; as a rule, active = well fitted curve in the direction sought with a large enough effect; inconclusive = small, poorly fitted or top-dose-only effect, or another doubt; inactive = no such curve, though single readings can be large; an effect the other way counts as inactive or inconclusive.

CCc1nc2ccc(C(=O)N3CCCCC3)cn2c1N(CCC(C)C)CCN(C)C	DRD3 agonist 53.1
CCc1nnc(NC(=O)c2nc(Cl)ccc2Cl)s1	none
Cc1ccc(O)c(C(=O)c2cnn(C(=O)COc3ccc(Cl)cc3)c2)c1	ClpP mod 16µM
CCOC(=O)CSc1nc(-c2ccc(OC)cc2)cc(C(F)(F)F)c1C#N	none (no result: GLP-1R agonist, D3 antag)
O=C(NCCCCc1ccccc1)c1ccccc1Cl	GLP-1R inv ag 5µM (no result: ClpP mod)
O=C(c1ccc2c(c1)OCO2)C1CCCN(Cc2cccc(C(F)(F)F)c2)C1 (stereo not given)	D3 antag -115.0, GLP-1R inv ag inconclusive
C[C@@H](CN1C2=NC[C@H](C)N2C[C@H]1Cc1ccc(O)cc1)NC(=O)CCC1CCCCC1	D3 antag -66.3
CC(C)(C)C1C/C(=C/c2ccccn2)C(=O)/C(=C/c2ccccn2)C1 (stereo not given)	HEK293 tox inconclusive, D3 antag -53, GLP-1R inv ag inconclusive
COc1ccccc1OCCCCN1CCCCC1	D3 antag inconclusive
O=[N+]([O-])O[C@@H]1CO[C@H]2[C@@H]1OC[C@@H]2O	none (no result: GLP-1R agonist, HEK293 tox, D3 antag, GLP-1R inv ag, ClpP mod)
CCOC(=O)c1ccc(NC(=O)C(=O)NCC2CCCO2)cc1 (stereo not given)	ClpP mod 32µM
Cc1c(C(=O)NCc2ccccc2)oc2c1-c1[nH]ncc1CC2	ClpP mod 25.1µM (no result: GLP-1R agonist, D3 antag)
COc1cccc(-n2cc(CNCc3cn(C)nc3-c3ccccc3F)cn2)c1	DRD3 agonist 67, GLP-1R inv ag inconclusive
CCCc1nn2c(C)c(-c3ccccc3)nc2s1	none (no result: GLP-1R agonist, D3 antag)
Cc1c(Cl)sn(-c2ccc(Cl)cc2)c1=O	HEK293 tox inconclusive, D3 antag -52.1, GLP-1R inv ag inconclusive (no result: ClpP mod)
CC(=O)c1ccc(OC2(C)CCN(Cc3ccc4c(c3)OCCO4)C2)cc1 (stereo not given)	D3 antag -68.8
Cc1nc2c(C(=O)NCCc3ccc(Cl)cc3)cnn2c(C)c1Cc1ccc(F)cc1	ClpP mod 25µM (no result: GLP-1R agonist, D3 antag)
CCc1nn(C(C)C(=O)N2CCN(c3cccc(C(F)(F)F)c3)CC2)c(=O)c2cc3occc3n12 (stereo not given)	none (no result: GLP-1R agonist, D3 antag)
Cc1ccc(NC(=O)CCn2nc(-c3ccccc3)c3ccccc3c2=O)c(C)c1	none (no result: GLP-1R agonist, D3 antag)
CC(=O)N1CCCC1c1nc2ccccc2n1Cc1ccccc1C (stereo not given)	none (no result: GLP-1R agonist, D3 antag)
COC(=O)C1=CN(c2ccc(OC)cc2)C(N)=C(C#N)C1c1cccc2ccccc12 (stereo not given)	GLP-1R inv ag inconclusive (no result: GLP-1R agonist)
CCSc1nnc(NC(=O)C(NC(=O)c2ccc(Cl)cc2)C(C)C)s1 (stereo not given)	D3 antag -61
CCOc1ccc2nc(N3C(=O)C(O)=C(C(=O)c4ccco4)C3c3ccco3)sc2c1 (stereo not given)	none
COc1cccc(CN2CCC2(C)C(=O)NCc2cccc(C(F)(F)F)c2)c1OC (stereo not given)	GLP-1R inv ag inconclusive
Cc1ccc(-c2nc(CSCC(=O)NCCCN3CCOCC3)c(C)o2)cc1	none
CCC1(C)Cc2c(c(=O)n(-c3ccccc3)c3ncnc(N)c23)CO1 (stereo not given)	ClpP mod 16µM
CCc1ccccc1NC(=O)Cn1nc(C(F)(F)F)c2c1CCCC2	none (no result: D3 antag)
O=C1C=C(c2ccc(OC(F)(F)F)cc2)C[C@@H](c2ccc(F)cc2)C1	GLP-1R inv ag inconclusive
CCOC(=O)[C@H]1[C@H]2COc3ccc(OC)cc3[C@@H]2N2C(=O)c3cc(OC)c(OC)cc3NC(=O)[C@@]12C	D3 antag -61
Clc1ccc(CN2CCCCCCC2)cc1Cl	D3 antag -90.5, GLP-1R inv ag inconclusive
COCc1nnc(NC(=O)c2sc3ccccc3c2Cl)s1	none
CC(C(=O)NCc1ccccc1)N1Cc2ccccc2C1=O (stereo not given)	none (no result: GLP-1R agonist, D3 antag)
O=C(Oc1cccc(Nc2ncnc3ccccc23)c1)c1ccccc1Cl	DRD3 agonist 40, HEK293 tox inconclusive, GLP-1R inv ag inconclusive, ClpP mod 32µM
CCOC(=O)C1CCN(Cc2cnc(Oc3ccc(N)cc3)s2)CC1	none
N#Cc1ccc(-c2ccc(F)cc2)nc1Oc1ccc(Cl)c(Cl)c1	ClpP mod 39.8µM
CCCCN(CC)CCNC(=S)Nc1ccc2nc(N3CCN(C)CC3)cc(C)c2c1	HEK293 tox inconclusive, D3 antag inconclusive, GLP-1R inv ag inconclusive (no result: ClpP mod)
Cc1nn(-c2ccc(Cl)cc2)c(=O)c2ccccc12	none
O=C(CC1N=C2c3ccccc3N=C(SCc3ccc(Cl)cc3)N2C1=O)NCCc1ccccc1 (stereo not given)	none (no result: GLP-1R agonist, D3 antag)
O=C(Nc1cnn(Cc2ccc(F)cc2)c1)c1cnccn1	none
CN1CCN(c2nc(NCCOC34CC5CC(CC(C5)C3)C4)nc(OCC(F)(F)F)n2)CC1	D3 antag -60.7
O=C(Nc1ccccc1)c1nn(-c2ccccc2)c(=O)cc1C(F)(F)F	D3 antag -50
C[N+]1=C(/C=C/Nc2ccccc2Cl)C(C)(C)c2ccccc21	none
O=C(CN1C(=O)COc2ccccc21)NCCCN1CCc2ccccc2C1	D3 antag -77
CCN1CCN(C(=O)c2ccc3c(c2)c(C)c(C)n3Cc2ccccc2)CC1	D3 antag inconclusive
Cc1oc(-c2ccc(Cl)cc2)nc1CSCC(=O)NCc1ccccc1Cl	ClpP mod 31.6µM (no result: GLP-1R agonist, D3 antag)
Cc1ccc2c(c1)CC(C)N2S(=O)(=O)c1nnc(NC(=O)c2ccccc2F)s1 (stereo not given)	GLP-1R inv ag inconclusive (no result: GLP-1R agonist, D3 antag)
CCOC(=O)N1CCN(CC(O)COCc2ccc(Cl)cc2)CC1 (stereo not given)	ClpP mod 14.1µM
CCc1ccccc1NC(=O)CN1CCN(C(=O)C(C)NC(=O)c2ccc(Cl)cc2)CC1 (stereo not given)	ClpP mod 16µM
Cc1ccc2nc3c(cc(C#N)c(=O)n3-c3nnc(SCc4ccc(F)cc4)s3)c(=O)n2c1	none (no result: GLP-1R agonist, D3 antag)

Assay outcomes: PubChem BioAssay, National Center for Advancing Translational Sciences (NCATS)
